Wnt act: Wnt/beta-catenin pathway activators, primary screen, cell-based, plate reader, single point; Wnt/beta-catenin reporter cell assay, activator; activation, % at 9.35 µM; 300,000 tested, 1.2% active; in the data active = activation above about 30%, passing the limit was not always enough; inconclusive = no clear call, values can overlap the other calls;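 note: 0% = neutral control wells and 100% = positive control wells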
TRPM1 prom inh: inhibitors of MITF-dependent TRPM1 promoter reporter, primary screen, cell-based, SK-MEL-5, single point, luciferase. SK-MEL-5 TRPM1 promoter luciferase, 24 h. inhibition, % at 12.5 µM. 330,000 tested, 0.83% active;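 active = mean inhibition across replicates of 60% or more, whatever share of single replicates reaches that level; inconclusive = some that reach 60%, reason not given; inactive = mean inhibition across replicates below 60%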
C2C12 statin: suppressors of statin myotoxicity in C2C12 myotubes, primary screen, cell-based, single point, plate reader; C2C12 myotubes + simvastatin, ATP luminescence, 48 h; scaled: DMSO 0, geranylgeraniol control 100; rescue of ATP level, % at 7.49 µM; 330,000 tested, 0.78% active; AID 602340, 2012;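 active = mean ATP rescue above about 67%, or every replicate alone reaching that limit, limit read from the data, passing the limit was not always enough; inconclusive = no clear call, values can overlap the other calls; inactive = mean under the limit and some replicate under it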;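 note: myotubes were challenged with 10 µM simvastatin during compound exposure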
EBV LMP1 NFkB: EBV LMP1-driven NF-kappaB luciferase reporter inhibitors, primary screen, cell-based, luminescence, single point | LMP1-induced NF-kappaB luciferase reporter cells | inhibition, % at 12.5 µM | 350,000 tested, 0.69% active; in the data active = inhibition above about 41%; inconclusive = no clear call, values can overlap the other calls;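 note: 0% = neutral control wells and 100% = reference inhibitor control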
esBAF inh: Bmi1 luciferase reporter increase in mESCs, primary screen, esBAF inhibitor project, mouse ES cells, Bmi1 luciferase knock-in, single point | 24 h; 100% = twice the neutral-well signal | reporter increase, % at 12.5 µM | 350,000 tested, 2% active; in the data active = activation above about 40%; inconclusive = no clear call, values can overlap the other calls;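 note: 0% = median of the plate's neutral control wells and 100% = double that signal; a rise in the Bmi1 reporter signal indicates esBAF inhibition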
MITF TRPM1 HTS: activators of MITF-driven TRPM1 promoter reporter, primary screen, cell-based, SK-MEL-5, luciferase, single point; SK-MEL-5 TRPM1-promoter luciferase, 24 h; % of positive control, neutral wells = 0; activation, % at 12.5 µM; 300,000 tested, 0.75% active;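 active = mean activation of at least 80% with every replicate also reaching 80%; inconclusive = mean reaches 80% but some replicate falls short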;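 note: 0% = neutral control wells and 100% = parthenolide positive control wells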
Starred values were filed as active, the others as inactive; ? = inconclusive; / = no result shown. A selection: hits, their analogues and other compounds. The true share with any hit is near 4%.

SMILES | Wnt act | TRPM1 prom inh | C2C12 statin | EBV LMP1 NFkB | esBAF inh | MITF TRPM1 HTS
COc1ccc(/C=C/C2=NN(C)C(=O)CC2)cc1 | / | -56 | / | -19 | / | 55
Oc1ccc(N2CCN(c3ccnc4cc(Cl)ccc34)CC2)cc1 | 0 | 5 | -32 | 11 | 0 | -4
CC(=C/c1ccco1)/C=N/N1CCN(c2ccccc2)CC1 | / | -67 | -45 | -23 | 49* | /
COc1ccc(/C=C2\N=C(SC)SC2=O)cc1OC | 0 | -7 | 107* | -2 | -7 | 4
CC(C)CC1C(=O)N(Cc2cn(CCC3OCCCO3)nn2)CCS(=O)(=O)N1Cc1ccc(-c2ccc(Cl)nc2)cc1 (stereo not given) | 6 | / | -16 | -8 | 58* | /
Cc1noc(C)c1COc1ccccc1C(=O)Nc1ccc(C(N)=O)cc1 | 2 | 0 | 2 | 6 | 5 | 0
C=CC[n+]1ccc(/C=C2\C=Cc3cc(C)ccc3N2CC)c2ccccc21 | / | 84* | -105 | 56* | -58 | -82
COc1ccc(-c2nc3c(Br)c(N)c(Br)cc3o2)cc1 | 24 | 1 | / | -69 | / | 0
Cc1ccc2c(c1)c1c(n2C)-c2[nH]ncc2CC1 | 41* | -39 | -1 | -34 | 22 | /
CC1(C)CC(NC(=O)C(F)(F)F)CC(C)(C)N1OC(=O)c1ccco1 | / | 11 | -12 | 4 | -7 | /
CCOC(=O)C1(Cc2ccccc2)CCCN(C2CCN(C(C)=O)CC2)C1 (stereo not given) | 1 | 1 | 1 | 3 | -1 | -1
NC1=NC(=O)/C(=C/C=C/c2cccs2)S1 | 36* | -32 | / | -22 | / | 38
O=C(Nc1ccc(Cl)c(Cl)c1)OCc1cccnc1 | 18 | -83 | -18 | -5 | 53* | 86*
CCC(=O)Nc1cccc(-c2csc(-c3ccccc3)n2)c1 | 1 | -3 | / | -4 | / | 5
O=C(Nc1ccc(Oc2ccccc2)cc1)C1CCCO1 (stereo not given) | / | -75 | 7 | -22 | 52* | 80
CCCCN(C(=O)Cc1cccs1)c1nnc(-c2cccnc2)s1 | 5 | -82 | / | -23 | 60* | 99*
CC(=O)c1ccc(NC(=O)COC(=O)C2CC3C=CC2C3)cc1 (stereo not given) | 43* | -54 | 2 | -12 | 17 | 56
C[C@@H]1CN([C@H](C)CO)C(=O)Cc2cc(NS(=O)(=O)c3ccc(Cl)cc3)ccc2O[C@@H]1CN(C)Cc1ccc2c(c1)OCO2 | / | / | 55 | / | -5 | /
COc1cc(C(C)=O)ccc1OCC(O)CN1CCN(c2ccc(C)cc2C)CC1 (stereo not given) | -1 | 4 | -3 | 16 | -10 | 2
CCN1CCN(Cc2ccc(NC(=O)c3cc(NC(=O)C(=O)c4c[nH]c5ccccc45)cc(OC)c3)cc2C(F)(F)F)CC1 | -3 | 58 | -17 | -35 | -5 | -54
Cc1nc2ccccn2c1C(=O)N/N=C/c1ccc2c(c1)OCO2 | 0 | -79 | / | -20 | / | 88*
COc1ccc(CNC(=O)CN(C(=O)c2csnn2)c2cccc3c2CCCC3)cc1 | -11 | 5 | 73* | 0 | 3 | -5
COc1ccc(NC(=O)CN(C)C(=O)C2(c3ccccc3)CCCC2)cc1 | -2 | 40 | 1 | -21 | 55* | -40
CC1=NN(c2ccccc2)C(=O)C1=Cc1ccccc1 | 1 | / | 2 | -8 | -5 | /
CC(C)(C)C(=O)Nc1ccccc1N1CCN(C(=O)c2ccc(Cl)cc2)CC1 | -3 | 4 | 127* | 2 | 5 | -4
SMILES | Wnt act | TRPM1 prom inh | C2C12 statin | EBV LMP1 NFkB | esBAF inh | MITF TRPM1 HTS
CCc1ccc(S(=O)(=O)N2CCN(Cc3ccco3)CC2)cc1 | 0 | 1 | -4 | 2 | -3 | 0
Clc1ccc2oc3c(Cl)ncnc3c2c1 | 1 | 77* | / | -2 | / | -75
O=C(COC(=O)c1cccs1)c1ccccc1 | / | -34 | 18 | 6 | 32 | 34
Cc1ccc(-n2nc3ccc(N)cc3n2)cc1C | 31* | 27 | 1 | -34 | -19 | -20
O=[N+]([O-])c1nn(-c2ccc3c(c2)OCCO3)n(O)c1=NC1CCCC1 | 33* | -31 | 25 | -1 | 34 | /
COCC1CCN(C(=O)c2ccc3nc(Cc4cccc(Cl)c4)oc3c2)CC1 | -3 | / | 5 | 3 | 0 | /
CCC1CCCCN1C(=O)CSc1nnc(-c2ccco2)o1 (stereo not given) | 47* | -51 | 8 | -5 | 9 | 47
Cc1noc(C)c1S(=O)(=O)Nc1ccc2c(c1)CC(=O)N([C@@H](C)CO)C[C@@H](C)[C@@H](CN(C)Cc1ccc(C(F)(F)F)cc1)O2 | / | / | 36 | / | 1 | /
COc1ccc(C2=CC(=O)CC(C)(C)C2=O)cc1 | 0 | / | / | / | / | /
CC(C)CNC(=O)CSc1nc2nn(-c3ccccc3)c(=O)c-2c2n1CCCCC2 | 40* | -3 | / | -3 | / | 6
COc1cc(NC(=O)c2cccs2)c(C(=O)OCC(=O)c2cc(C)n(-c3ccccc3)c2C)cc1OC | / | 64* | -5 | 59* | -1 | -65
Cn1c(CNc2ccc(O)cc2)nc2ccccc21 | 21 | -4 | 21 | -14 | 34 | 10
C[C@H]1CN([C@@H](C)CO)C(=O)c2cccc(NS(=O)(=O)c3ccc(F)cc3)c2O[C@H]1CN(C)Cc1ccc2c(c1)OCO2 | / | / | -3 | / | -3 | /
Cc1ccc([N+](=O)[O-])cc1N=Nc1c(-c2ccc([N+](=O)[O-])cc2)[nH]n(C(N)=S)c1=O | / | 64* | -139 | 26 | -47 | -61
COc1ccc(/C=C2\SC(=O)N(CCNC(=O)C3CC4C=CC3C4)C2=O)cc1 (stereo not given) | -1 | -137 | / | -18 | / | 136*
O=C(COc1cccc(C(F)(F)F)c1)Nc1ccc(S(=O)(=O)N2CCCC2)cc1 | -4 | -1 | 116* | 9 | -3 | 3
CC(=O)c1cccc(NC(=O)CCCSc2ccccc2)c1 | 7 | -5 | 1 | 1 | 2 | 8
O=C(Nc1ccc(N2CCN(Cc3ccccc3Cl)CC2)cc1)c1cccnc1 | / | -11 | 2 | 3 | 13 | 9
COc1ccc(C(=O)c2oc3ccccc3c2NC(C)=O)cc1 | 23 | -14 | -2 | 13 | 22 | /
Cc1ccc(CSc2nnc(CCNC(=O)OC(C)(C)C)o2)cc1 | 1 | -7 | / | 1 | / | /
O=C1NC(c2ccc(Br)cc2)=N/C1=C/c1ccco1 | / | -92 | / | -32 | / | 97*
COc1ccc(-c2nc(CC(=O)O)cs2)cc1 | -1 | 4 | 105* | -10 | 20 | /
C[C@H](CO)N1C[C@H](C)[C@@H](CN(C)Cc2ccc(Cl)c(Cl)c2)OCCCC[C@H](C)Oc2ccc(NC(=O)c3ccccc3)cc2C1=O | / | / | / | / | 7 | /
O=C1CCc2cc(S(=O)(=O)N3CCN(c4ccc(F)cc4)CC3)cc3c2N1CC3 | 0 | 0 | / | 7 | / | -3
Cc1ccc2[nH]c(=O)c(CN(CCCN3CCOCC3)C(=O)NC3CCCCC3)cc2c1 | / | -18 | -5 | -8 | -5 | 13
O=C(Nc1ccnn1C1CCN(Cc2ccc(F)cc2)CC1)C1CC1 | -2 | 6 | -3 | -19 | 1 | -3

Screening data deposited in PubChem by Broad Institute.
